Experimental data published in PubChem BioAssay AID738 (SRMLSC, 2007).
Hit rate of the full screen: of about 98,000 compounds, about 4,900 (5%) were called active. Rule as the data show it: active = inhibition above about 30%; inactive = the rest. Only a selection was taken, and actives are over-represented in it overall.

Test: yeast control strain growth suppression – counter-screen for post-Golgi transport modulator project, primary screen (AID 738)
Conditions: efflux-deficient yeast background strain, growth absorbance A615, 16 h; at 10 µM; stronger effect = higher value

Question: Which inhibition does the source give for `O=C1c2ccccc2C2=Nc3ccccc3SC(c3ccccc3F)C12` (centres undefined) here?
Answer: The inhibition was 95.4% (active).

Question: For `COc1ccc(-c2n[nH]c(C)c2-c2ccc(OC)c(OC)c2)c(O)c1`, which inhibition is on record?
Answer: The inhibition was 15% (inactive).

Question: With `Cc1cc(C)c2cc(CN(Cc3nnnn3Cc3ccc(F)cc3)C3CCCC3)c(=O)[nH]c2c1` as the compound, how does the inhibition read?
Answer: The inhibition was 41.1% (active).

Question: With `Cc1ccc(-c2noc(CSc3nnc(-c4ccncc4)n3-c3ccc(F)cc3)n2)cc1` as the compound, how does the inhibition read?
Answer: The inhibition was 38.4% (active).

Question: With `c1ccc(-c2cn3cccnc3n2)cc1` as the compound, how does the inhibition read?
Answer: The inhibition was 10% (inactive).

Question: With `COc1cccc(/C=N\Nc2nncc(-c3ccccc3)n2)c1` as the compound, how does the inhibition read?
Answer: The inhibition was 7.59% (inactive).

Question: For `S=C(NCc1ccc(Cl)cc1)NC12CC3CC(CC(C3)C1)C2`, which inhibition is on record?
Answer: Its inhibition is 69.2% (active).

Question: With `COCCNC(=O)c1onc(CSc2cccc(C)c2)c1C(=O)O` as the compound, how does the inhibition read?
Answer: Its inhibition is -8.59% (inactive).

Question: Which inhibition does the source give for `CCn1c(=O)cc(OCC(=O)NCCCN2CCN(c3cccc(Cl)c3)CC2)c2ccccc21` here?
Answer: The inhibition was 2.45% (inactive).

Question: Which inhibition does the source give for `COc1ccc(-c2nc(CCNC(=O)c3ccc(Br)o3)cs2)cc1` here?
Answer: The inhibition was 36.5% (active).

Question: Which inhibition does the source give for `COc1ccccc1C(=O)NN1C(=O)C2C3C=CC(O3)C2C1=O` (centres undefined) here?
Answer: The inhibition was 3.54% (inactive).

Question: For `CCCn1c(C(O)c2cc(OC)ccc2OC)nc2ccccc21` (centres undefined), which inhibition is on record?
Answer: The inhibition was 17.6% (inactive).

Question: Which inhibition does the source give for `CCOc1ccc(C(=O)Nc2cc(OC)ccc2OC)cc1` here?
Answer: Its inhibition is -3.51% (inactive).

Question: With `Cc1ccc(C(=O)Nc2c(C#N)c(C)c(C)n2Cc2ccccc2)cc1` as the compound, how does the inhibition read?
Answer: Its inhibition is 17.1% (inactive).

Question: Which inhibition does the source give for `Cc1cc(C)n2nc(C(=O)NC(C)(C)C)nc2n1` here?
Answer: Its inhibition is 4.47% (inactive).

Question: With `C=CCn1c(SCC(=O)NCc2ccccc2)nnc1-c1cc(Br)ccc1O` as the compound, how does the inhibition read?
Answer: Its inhibition is 1.48% (inactive).

Question: Which inhibition does the source give for `O=C(CSc1nnnn1C1CCCC1)Nc1ccc2c(c1)OCCO2` here?
Answer: The inhibition was -2.44% (inactive).

Question: With `COc1ccc(C(=O)Oc2cc(/C=N/NS(=O)(=O)c3ccc(C)cc3)ccc2OC)cc1` as the compound, how does the inhibition read?
Answer: Its inhibition is 4.53% (inactive).

Question: For `CN(CC(=O)Nc1cccc2c1CCCC2)S(=O)(=O)c1ccc(Cl)cc1`, which inhibition is on record?
Answer: Its inhibition is -4.31% (inactive).

Question: With `O=C(Oc1ccc([N+](=O)[O-])cc1)c1ccc2ccccc2n1` as the compound, how does the inhibition read?
Answer: The inhibition was 41.8% (active).

Question: Which inhibition does the source give for `CCCN(CCC)C(=O)C1c2ccccc2Oc2ccccc21` here?
Answer: The inhibition was 31.5% (active).

Question: For `COCCNS(=O)(=O)c1cc(Br)ccc1OC`, which inhibition is on record?
Answer: The inhibition was 2.48% (inactive).

Question: With `C=CC[n+]1c(-c2ccc(C)cc2)csc1NNC(=O)Nc1ccccc1` as the compound, how does the inhibition read?
Answer: The inhibition was 40.7% (active).

Question: For `CCn1c2ccccc2c2cc(NC(=O)C/C(C)=N/NC(=O)c3ccccc3N)ccc21`, which inhibition is on record?
Answer: The inhibition was -1.98% (inactive).

Question: Which inhibition does the source give for `COc1ccc2c(c1)CCc1c(C(=O)Nc3c(C)n(C)n(-c4ccccc4)c3=O)noc1-2` here?
Answer: The inhibition was 21% (inactive).

Question: For `CC(=O)NS(=O)(=O)c1ccc(NC(=S)NC(=O)C(C)(C)C)cc1`, which inhibition is on record?
Answer: The inhibition was -5.72% (inactive).

Question: With `CC(=O)N1CCN(c2cccc(C)c2C)CC1` as the compound, how does the inhibition read?
Answer: Its inhibition is 3.94% (inactive).

Question: With `Fc1ccc(-n2c(Cc3ccccc3)nnc2SCc2nc(-c3ccc(Cl)cc3)no2)cc1` as the compound, how does the inhibition read?
Answer: The inhibition was 46.4% (active).

Question: Which inhibition does the source give for `Nc1c(-c2cccc(Cl)c2)cnn1-c1cccc([N+](=O)[O-])c1` here?
Answer: The inhibition was 4.05% (inactive).

Question: Which inhibition does the source give for `O=C(COc1ccc(Cl)cc1)Nc1ccccc1CO` here?
Answer: The inhibition was 36.8% (active).

Question: With `CNC(=S)N1N=C(c2ccccc2)CC1c1ccc(Br)cc1` (centres undefined) as the compound, how does the inhibition read?
Answer: The inhibition was 80.4% (active).

Question: For `Cc1cccc(N2CCN(C(=O)CN(C)S(=O)(=O)c3ccc4c(c3)CCC(=O)N4)CC2)c1C`, which inhibition is on record?
Answer: The inhibition was 6.36% (inactive).

Question: With `CCN(c1ccccc1)S(=O)(=O)c1ccc(NC(=O)C(C)(C)C)cc1` as the compound, how does the inhibition read?
Answer: Its inhibition is 28.9% (inactive).

Question: Which inhibition does the source give for `Cc1ccc(NC(=O)CN2CCc3ccccc3C2)cc1` here?
Answer: The inhibition was 8.09% (inactive).

Question: With `CC(C)OC(=O)CN1C(=O)c2ccccc2C1=O` as the compound, how does the inhibition read?
Answer: Its inhibition is 7.83% (inactive).

Question: Which inhibition does the source give for `Cc1occc1C(=O)NNC(=S)NCC(C)C` here?
Answer: The inhibition was 3.2% (inactive).

Question: Which inhibition does the source give for `Cc1ccc2cc(CCNC(=O)c3c(-c4ccccc4Cl)noc3C)c(=O)[nH]c2c1` here?
Answer: The inhibition was 9.09% (inactive).

Question: For `CC1=NN(C(=O)Cc2ccc(C)cc2)C(O)(c2cccnc2)C1` (centres undefined), which inhibition is on record?
Answer: The inhibition was 4.82% (inactive).

Question: With `Cc1ccc(S(=O)(=O)NCC(=O)N2CCN(c3ccccn3)CC2)cc1` as the compound, how does the inhibition read?
Answer: The inhibition was 2.13% (inactive).

Question: For `Cc1cccc(-n2ncc(C#N)c2-n2cccc2)c1`, which inhibition is on record?
Answer: Its inhibition is 20.2% (inactive).

Question: For `Cc1cc(C)cc(OCc2nnc(SCC(=O)Nc3ccccc3)o2)c1`, which inhibition is on record?
Answer: Its inhibition is -1.36% (inactive).

Question: With `CC(Cc1cccs1)NC(=O)NC1CCCCC1` (centres undefined) as the compound, how does the inhibition read?
Answer: Its inhibition is 4.21% (inactive).

Question: For `CCc1ccc(C(=O)CSc2nnc(C)c(=O)[nH]2)cc1`, which inhibition is on record?
Answer: Its inhibition is 22% (inactive).

Question: With `COCCn1c(-c2ccc(OC)c(OC)c2)nc2ccccc21` as the compound, how does the inhibition read?
Answer: Its inhibition is -0.3% (inactive).

Question: For `CCNCc1cc2cc(C)ccc2[nH]c1=O`, which inhibition is on record?
Answer: Its inhibition is -2.22% (inactive).

Question: Which inhibition does the source give for `Cc1ccc(C(=O)c2c(NC(=O)c3ccccc3)sc(C)c2C)cc1` here?
Answer: The inhibition was 4.53% (inactive).

Question: Which inhibition does the source give for `O=C(OCN1C(=O)c2ccccc2C1=O)/C(=C\c1ccco1)NC(=O)c1ccccc1` here?
Answer: The inhibition was -11.4% (inactive).

Question: For `C/C=C/C(=O)OCC(=O)Nc1ccc(F)cc1Cl`, which inhibition is on record?
Answer: The inhibition was 3.31% (inactive).

Question: With `Cc1ccccc1N/N=C/c1ccc(N2CCOCC2)cc1` as the compound, how does the inhibition read?
Answer: The inhibition was 20% (inactive).

Question: For `CCn1c(SCc2ccc(C)cc2)nnc1-c1nn(-c2ccccc2)ccc1=O`, which inhibition is on record?
Answer: The inhibition was 28.2% (inactive).

Question: For `Cc1nc(NC2=NC(C(=O)Nc3ccc(Cl)cc3)CC(=O)N2)nc2ccccc12` (centres undefined), which inhibition is on record?
Answer: The inhibition was -4.48% (inactive).

Question: Which inhibition does the source give for `COc1ccccc1NC(=S)NC(=O)C(C)C` here?
Answer: Its inhibition is 12.3% (inactive).

Question: Which inhibition does the source give for `CCn1c(SCC(=O)Nc2ccccc2F)nc2c(c1=O)SC(C)C2` (centres undefined) here?
Answer: The inhibition was 103% (active).

Question: Which inhibition does the source give for `CCOc1ccc(N=C2NC(=O)S/C2=C\c2ccc(O)cc2)cc1` here?
Answer: Its inhibition is 41.5% (active).

Question: For `CCOC(=O)c1ccc(NC(=O)CSc2nnc(COc3ccccc3OC)n2C)cc1`, which inhibition is on record?
Answer: Its inhibition is 12.5% (inactive).

Question: For `CC(Oc1ccc(F)cc1F)C(=O)/C=C/N(C)C` (centres undefined), which inhibition is on record?
Answer: Its inhibition is -1.04% (inactive).

Question: Which inhibition does the source give for `C#CCNc1nc(C(C)C)nc2c1nnn2Cc1ccccc1F` here?
Answer: The inhibition was 22.2% (inactive).

Question: Which inhibition does the source give for `Cc1nnc(NC(=O)Nc2ccc(Cl)c(Cl)c2)s1` here?
Answer: Its inhibition is 3.53% (inactive).

Question: With `COc1ccc(N2CCN(Cc3ccc(Br)s3)CC2)cc1` as the compound, how does the inhibition read?
Answer: Its inhibition is 1.68% (inactive).

Question: With `Cc1ccc(Oc2ccc3c(c2)C(=O)N(c2cccc4cccnc24)C3=O)cc1` as the compound, how does the inhibition read?
Answer: Its inhibition is 9.43% (inactive).

Question: With `COc1cnc(SCc2ccc(Cl)c(Cl)c2)nc1Cl` as the compound, how does the inhibition read?
Answer: The inhibition was 16.9% (inactive).

Question: Which inhibition does the source give for `COc1ccc2[nH]cc(/C=C(/C#N)S(=O)(=O)c3ccccc3)c2c1` here?
Answer: Its inhibition is 36.8% (active).

Question: Which inhibition does the source give for `CC(=O)N/C(=C/c1ccc(Cl)cc1)C(=O)NCCc1c[nH]c2ccccc12` here?
Answer: Its inhibition is 17.4% (inactive).

Question: Which inhibition does the source give for `O=C(Nc1ccc2c(c1)OCCO2)c1cnccn1` here?
Answer: Its inhibition is 14.2% (inactive).
